We go through 76 molecules from PubChem BioAssay AID432 (Sanford-Burnham Center for Chemical Genomics, 2006).

Out of some 64,000 compounds screened, about 15 (0.02%) were called active. Not all results are given here. Results with a measured potency or affinity are listed apart. A number with no mark means an inactive call. How the calls were made is not given here.

This assay deals with Bcl-2-related protein A1 (Mus musculus) (UniProt Q07440). Put plainly: displacement of Bid BH3 peptide from Bfl-1 – biochemical, fluorescence polarization, FITC-Bid, mouse, primary screen (AID 432). As to conditions: at 20 µM, stronger effect = higher value.
Sequence of Bcl-2-related protein A1 (Mus musculus) (Q07440 whole entry, looked up): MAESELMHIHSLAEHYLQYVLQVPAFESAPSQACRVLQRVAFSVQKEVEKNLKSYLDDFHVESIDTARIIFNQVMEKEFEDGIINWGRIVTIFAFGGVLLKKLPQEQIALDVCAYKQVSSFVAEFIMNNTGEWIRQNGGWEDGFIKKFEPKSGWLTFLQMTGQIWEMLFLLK
For `NC(=O)CSc1nnc(-c2ccc(S(=O)(=O)N3CCCC3)cc2)n1Cc1ccco1`, the displacement is -5.3%.

Consider `CC1CCN(CCCNC(=O)c2cc3sccc3n2C)CC1`, for which the displacement is 1.5%.

Turning to `CCN1CCN(CC(=O)Nc2c(C(=O)OC)[nH]c3cccc(Cl)c23)CC1`, the displacement is -4.1%.

Consider `O=C(O)c1ccc(NS(=O)(=O)c2ccc(Cl)cc2)cc1`, for which the displacement was -8.2%.

Turning to `CCn1c(SCC(=O)OC)nc2sc3c(c2c1=O)CCC3`, the displacement was 2.2%.

On to `CCn1c(SC(C)C(=O)O)nc2sc3c(c2c1=O)CCC3` (stereo unspecified), for which the displacement was 22.5%.

Regarding `Cn1c(=O)c2ncn(CC(=O)NCCC3=CCCCC3)c2n(C)c1=O`, the displacement is -18.3%.

For the molecule `COCCCNC(=O)Cn1cc2c(n1)CCCCC2`, the displacement was 5%.

For the molecule `O=C(c1cccc(S(=O)(=O)N2CCCCC2)c1)N1CCOCC1`, the displacement is -1.1%.

As to `CS(=O)(=O)c1nc(-c2ccccc2)cc(C(F)(F)F)n1`, the displacement was 37.1%.

As to `COc1ccc(-c2cc(C(F)(F)F)nc(NC3CCCC3)n2)cc1OC`, the displacement was -2.6%.

`CCOC(=O)Nc1c(O)ccc2oc(C)c(-c3ccccc3)c12`: the displacement was 1.9%.

Turning to `Cc1ccc(C)c(-n2nnnc2SCC(=O)NCCC2=CCCCC2)c1`, the displacement is 8.5%.

As for `CCc1ccccc1NC1=NCC(=O)N1C1CCCCC1`, the displacement was 0.4%.

As for `Cc1ccc(CN2C(=O)CCC2C(=O)NC2CCCC2)cc1` (stereo unspecified), the displacement is -12%.

Regarding `Cc1cc(O)ccc1Nc1nc2ccccc2nc1Nc1ccc(O)cc1C`, the displacement is -1.4%.

As for `Cc1cc(NC(=O)Nc2cccc3ccccc23)no1`, the displacement was -1.4%.

Turning to `CN1CCN(C2=C(Cl)C(=O)N(c3ccc(Cl)cc3)C2=O)CC1`, the displacement is 49.4%.

As for `CN1CCN(C2=C(Cl)C(=O)N(c3cccc(Cl)c3)C2=O)CC1`, the displacement is 32.3%.

Take `CCSc1nnc(NC(=O)C(C)C)s1`: the displacement was 0.1%.

With `CCSc1nnc(NC(=O)C(C)(C(F)(F)F)C(F)(F)F)s1`, the displacement is -5.7%.

For `Cc1ccc(C2C(C#N)=C(N)SC(N)=C2C#N)c(C)c1`, the displacement is -31.9%.

For `NS(=O)(=O)c1ccc(-n2nncc2C23CC4CC(CC(C4)C2)C3)cc1`, the displacement is -2.1%.

As for `COC(=O)C1=C(N)Oc2cc(C)n(CC3CCCO3)c(=O)c2C1c1ccc(Cl)cc1` (stereo unspecified), the displacement is -2.1%.

As to `c1cn(-c2ncnc3sc4c(c23)CCCC4)cn1`, the displacement was -0.8%.

In the case of `O=C(NCc1ccccc1)c1c[nH]c2ccc(S(=O)(=O)Nc3ccc4c(c3)OCCO4)cc2c1=O`, the displacement is -3.6%.

For `O=C(Nn1c(C2CCC2)nc2ccccc2c1=O)C1CCC1`, the displacement was -9%.

On to `Cn1c(=O)[nH]c(=O)c2c1nc(Br)n2Cc1ccccc1F`, for which the displacement was -3.5%.

As for `CC(=O)c1ccc(OCC(O)CN2CCN(c3ccccn3)CC2)cc1` (stereo unspecified), the displacement was -0.7%.

Consider `CC1=CC(C)(C)N2C(=O)C3(C(C#N)=C(N)Oc4cc(O)ccc43)c3cccc1c32` (stereo unspecified), for which the displacement was -2.9%.

Consider `O=C(Nc1ccc2c(c1)OCO2)c1cnn2c(C(F)(F)F)cc(-c3ccco3)nc12`, for which the displacement was 1%.

Consider `COc1ccc(NC(=O)c2cnn3c(C(F)(F)F)cc(-c4ccco4)nc23)cc1OC`, for which the displacement was 12%.

As for `COc1ccccc1N1CCN(C(=O)C(C)N(c2ccc(C)c(C)c2)S(C)(=O)=O)CC1` (stereo unspecified), the displacement was -2%.

Regarding `COCCNC(=O)Cn1nc(C(F)(F)F)c(Br)c1C`, the displacement was -0.1%.

`CC1CCC(NC(=O)CN2CCCN(Cc3ccc(F)cc3Cl)C2=O)CC1` (stereo unspecified): the displacement is -0.5%.

Regarding `O=C(CN1C(=O)CC(c2ccco2)Sc2ccccc21)NCC1CCCO1` (stereo unspecified), the displacement is -4.3%.

Take `CCCN1CCN(C(=O)Cn2cccc2C(=O)c2ccccc2)CC1`: the displacement is -2.4%.

As to `COC(=O)CCC(=O)Nc1ccc(NC(C)=O)cc1`, the displacement was 0.3%.

In the case of `COc1ccc(OC)c(S(=O)(=O)n2nc(-c3ccccc3)cc2N)c1`, the displacement was -0.3%.

As to `COc1ccc(S(=O)(=O)n2nc(-c3cc(OC)c(OC)c(OC)c3)cc2N)cc1OC`, the displacement is 3.4%.

Regarding `CC(C)(C)Sc1nc(O)cc(=O)[nH]1`, the displacement was -4.4%.

For the molecule `CN(c1ccccc1)S(=O)(=O)c1cc(C(=O)N2CCN(c3ccccn3)CC2)ccc1Cl`, the displacement was -4.6%.

`CC1CN(C(=O)c2ccc(C(=O)c3ccccc3)cc2)CC(C)O1` (stereo unspecified): the displacement is -0.8%.

Take `O=C1CC2CS(=O)(=O)CC2N1C1CCCCC1` (stereo unspecified): the displacement was 2%.

As for `CCN(CC)S(=O)(=O)c1ccc(Cl)c(C(=O)NCC2CCCO2)c1` (stereo unspecified), the displacement was -6.5%.

On to `COc1nc(-c2ccccc2)ccc1-c1noc(-c2ccc(F)cc2)n1`, for which the displacement was -1.8%.

For `COc1cccc(-c2nc(-c3ccccc3)no2)c1`, the displacement is -9.1%.

On to `COc1ccc(-c2ccc(-c3noc(-c4ccccc4)n3)c(OC)n2)cc1`, for which the displacement was -44.4%.

`COc1cc(OC)cc(-c2nc(-c3cc4cc(C)ccc4nc3OC)no2)c1`: the displacement is -2%.

Consider `COCCNC(=O)C(c1ccccc1)N(Cc1cccs1)C(=O)Cn1nnc2ccccc21` (stereo unspecified), for which the displacement was 4.1%.

As to `CCCCCOc1ccc(C(=O)NC(CCC)C(=O)O)cc1` (stereo unspecified), the displacement was 0.1%.

Regarding `CCCn1nnc(NCc2ccc(OCc3cccs3)c(OC)c2)n1`, the displacement was 1.2%.

`CCCNC(=O)Nc1cc(C)on1`: the displacement was -15.6%.

Regarding `N#Cc1cc2c(nc1SCC1COc3ccccc3O1)CCC2` (stereo unspecified), the displacement is -4.2%.

With `O=C(CC(c1ccccc1O)N1CCCCC1)N1CCCCC1` (stereo unspecified), the displacement is -9.2%.

As for `COc1ccccc1-n1cnnc1SC1CCOC1=O` (stereo unspecified), the displacement was -0.5%.

In the case of `O=C(CSc1nnnn1C1CCCCC1)Nc1cccc(NC(=O)c2ccco2)c1`, the displacement is 6.6%.

In the case of `Cc1c(C(=O)NCc2cccnc2)oc2c1C(=O)CC(C)(C)C2`, the displacement was -2.3%.

As to `CCCc1[nH]nc2c1C(CCc1ccccc1)C(C#N)=C(N)O2` (stereo unspecified), the displacement is -3.6%.

Take `Cc1nc(SCC(=O)NCC2CCCO2)c2oc3ccccc3c2n1` (stereo unspecified): the displacement is -3.4%.

`CC(C)(O)c1nnn(-c2ccccc2)c1C(F)(F)F`: the displacement is -3%.

With `COc1cccc(CNCC(=O)N2C(C)CCCC2C)c1` (stereo unspecified), the displacement was -0.5%.

Regarding `CNC(=O)c1cc2ccc(OC)cc2oc1=O`, the displacement is -6.1%.

With `O=C1CCc2cc(S(=O)(=O)N3CCC(C(=O)NC4CCCc5ccccc54)CC3)ccc2N1` (stereo unspecified), the displacement is -5.6%.

On to `Cc1csc(-c2cnn(-c3ccccc3)c2NC(=O)c2ccccc2)n1`, for which the displacement was -3.3%.

For the molecule `COc1cccc(-c2nn(C)c3sc(C(=O)NCc4ccccn4)cc23)c1`, the displacement was 3.4%.

Regarding `COC(=O)c1ccc(NC(=O)C2C3C=CC(O3)C2C(=O)O)cc1` (stereo unspecified), the displacement was 1.3%.

In the case of `Cc1cccc(-n2c(SCC(=O)N3CCCC3)nnc2-c2ccccn2)c1C`, the displacement is -5.2%.

Turning to `CCC/C(O)=C1\C(=O)CC(C)(C)CC1=NCCO`, the displacement is 2.8%.

On to `O=S(=O)(c1ccc(Br)s1)n1cccn1`, for which the displacement was -3.1%.

For `O=C(Nc1nncs1)C1COc2ccccc2O1` (stereo unspecified), the displacement is -5%.

Turning to `O=C(NC(NCCCN1CCOCC1)(C(F)(F)F)C(F)(F)F)C1CCCCC1`, the displacement is -1.1%.

For the molecule `Cc1nc(NCCN2CCOCC2)c2nnn(Cc3c(F)cccc3Cl)c2n1`, the displacement is -1.3%.

Turning to `CCOC(=O)/C(C#N)=C(\N)C(C)C(=O)Nc1ccccn1` (stereo unspecified), the displacement is -3.2%.

`CCOC(=O)CNC(=O)CSc1nc2cccnc2n1C1CCCCC1`: the displacement is -8.1%.

As for `Cn1c(NC(=O)c2cc(Br)ccc2Cl)cc(=O)n(C)c1=O`, the displacement was -6.3%.
